Paper PMC7862700, “An all-to-all approach to the identification of sequence-specific readers for epigenetic DNA modifications on cytosine”

What was measured:
Assay in all cases: DAPPL (digital affinity profiling via proximity ligation, sequencing); 10 mM Tris-HCl pH 7.5, 50 mM NaCl, 1 mM DTT, 4% glycerol, room temperature, 30 min; GST-TFs on glutathione beads, 16-mer random dsDNA library, 0.1% formaldehyde crosslink after washing; high values mean tight binding
Details in all cases: protein: recombinant; tags: N-terminal GST; dsDNA, one strand shown
ERF = molecular target: T1, ERF (Homo sapiens, UniProt P50548 1-548)
T1 sequence: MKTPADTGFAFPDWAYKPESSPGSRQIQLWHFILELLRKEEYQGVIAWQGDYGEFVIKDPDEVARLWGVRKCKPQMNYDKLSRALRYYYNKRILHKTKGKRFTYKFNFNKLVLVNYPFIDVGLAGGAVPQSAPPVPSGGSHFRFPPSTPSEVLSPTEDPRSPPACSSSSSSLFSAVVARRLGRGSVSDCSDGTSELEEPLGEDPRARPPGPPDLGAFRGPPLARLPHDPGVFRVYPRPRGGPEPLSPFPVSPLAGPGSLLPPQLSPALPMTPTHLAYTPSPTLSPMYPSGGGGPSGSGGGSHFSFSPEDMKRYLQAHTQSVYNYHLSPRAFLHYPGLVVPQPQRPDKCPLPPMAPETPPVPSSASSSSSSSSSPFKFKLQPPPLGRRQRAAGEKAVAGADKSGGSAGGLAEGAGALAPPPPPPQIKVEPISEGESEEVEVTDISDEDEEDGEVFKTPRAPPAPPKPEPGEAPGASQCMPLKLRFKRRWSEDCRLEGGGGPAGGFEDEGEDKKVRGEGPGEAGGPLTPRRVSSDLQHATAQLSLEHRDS
In short: (§1)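 Human transcription factors carrying a GST fusion were produced in yeast, bound to glutathione beads, tagged with DNA barcodes and pooled together with a tag-only sample. Each pool was held with 200 nmole of a random double-stranded 16-mer DNA library in Tris/NaCl/DTT/glycerol buffer for 30 min at room temperature, then washed, crosslinked in 0.1% formaldehyde, proximity-ligated with BsaI/T4 ligase (1 h, 37 °C), PCR-amplified and sequenced on an Illumina NextSeq500. Binding signal is the read frequency of each hexamer for a given factor divided by its frequency in the tag-only sample.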

ETV3L = molecular target: T2, ETV3L (Homo sapiens, UniProt Q6ZN32 1-361)
T2 sequence: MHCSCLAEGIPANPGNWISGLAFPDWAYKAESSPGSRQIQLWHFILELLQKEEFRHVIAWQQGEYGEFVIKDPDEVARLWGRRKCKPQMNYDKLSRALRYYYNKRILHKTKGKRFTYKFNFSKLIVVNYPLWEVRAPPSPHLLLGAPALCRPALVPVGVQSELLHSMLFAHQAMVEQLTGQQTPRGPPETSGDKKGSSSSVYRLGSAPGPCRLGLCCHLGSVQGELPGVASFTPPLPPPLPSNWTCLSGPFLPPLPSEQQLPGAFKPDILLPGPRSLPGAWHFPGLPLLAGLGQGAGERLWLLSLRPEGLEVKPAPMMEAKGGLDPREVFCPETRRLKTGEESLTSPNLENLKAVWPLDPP
In short: as §1

ETS2 = molecular target: T3, ETS2 (Homo sapiens, UniProt P15036 1-469)
T3 sequence: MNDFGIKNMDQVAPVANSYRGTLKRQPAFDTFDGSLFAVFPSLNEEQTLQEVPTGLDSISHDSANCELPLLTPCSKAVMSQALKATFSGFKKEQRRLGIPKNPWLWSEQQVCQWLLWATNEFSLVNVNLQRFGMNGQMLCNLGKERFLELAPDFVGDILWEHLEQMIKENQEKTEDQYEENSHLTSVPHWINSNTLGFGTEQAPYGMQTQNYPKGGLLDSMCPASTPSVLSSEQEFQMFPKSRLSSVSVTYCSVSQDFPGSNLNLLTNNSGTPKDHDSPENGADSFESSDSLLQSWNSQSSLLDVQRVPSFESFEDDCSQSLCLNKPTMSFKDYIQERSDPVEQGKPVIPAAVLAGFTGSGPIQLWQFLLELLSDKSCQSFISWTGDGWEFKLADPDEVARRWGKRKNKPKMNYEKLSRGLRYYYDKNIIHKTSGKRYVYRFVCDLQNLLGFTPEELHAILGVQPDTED
In short: as §1

SPDEF = molecular target: T4, SPDEF (Homo sapiens, UniProt O95238 1-335)
T4 sequence: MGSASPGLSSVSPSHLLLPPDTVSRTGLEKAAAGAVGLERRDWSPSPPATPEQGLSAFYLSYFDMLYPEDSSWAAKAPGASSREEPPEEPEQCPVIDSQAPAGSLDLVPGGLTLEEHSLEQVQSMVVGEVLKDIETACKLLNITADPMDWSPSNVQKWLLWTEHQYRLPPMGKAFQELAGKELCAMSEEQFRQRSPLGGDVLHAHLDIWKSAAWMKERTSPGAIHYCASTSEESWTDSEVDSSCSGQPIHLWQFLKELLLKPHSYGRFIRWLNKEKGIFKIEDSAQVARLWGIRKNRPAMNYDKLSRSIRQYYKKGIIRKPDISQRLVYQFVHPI
In short: as §1

ETV7 = molecular target: T5, ETV7 (Homo sapiens, UniProt Q9Y603 1-341)
T5 sequence: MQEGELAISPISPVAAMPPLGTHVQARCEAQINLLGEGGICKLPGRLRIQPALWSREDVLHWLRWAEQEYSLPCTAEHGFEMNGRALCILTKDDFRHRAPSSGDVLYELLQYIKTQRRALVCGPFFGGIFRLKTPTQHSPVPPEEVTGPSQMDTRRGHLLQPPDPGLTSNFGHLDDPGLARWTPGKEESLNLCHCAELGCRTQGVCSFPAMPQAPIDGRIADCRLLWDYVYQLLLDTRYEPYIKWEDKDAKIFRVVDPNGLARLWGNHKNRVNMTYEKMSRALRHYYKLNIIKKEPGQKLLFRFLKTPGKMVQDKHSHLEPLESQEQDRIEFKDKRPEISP
In short: as §1

ELF5 = molecular target: T6, ELF5 (Homo sapiens, UniProt Q9UKW6-2 1-255)
T6 sequence: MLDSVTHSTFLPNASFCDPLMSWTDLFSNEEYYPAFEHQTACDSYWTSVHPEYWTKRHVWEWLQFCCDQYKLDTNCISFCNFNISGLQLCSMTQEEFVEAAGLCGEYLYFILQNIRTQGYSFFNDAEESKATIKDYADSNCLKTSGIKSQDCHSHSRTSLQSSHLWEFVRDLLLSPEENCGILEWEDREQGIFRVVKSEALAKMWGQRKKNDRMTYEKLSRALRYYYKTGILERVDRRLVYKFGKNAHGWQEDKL
In short: as §1

ETV3 = molecular target: T7, ETV3 (Homo sapiens, UniProt P41162-2 1-143)
T7 sequence: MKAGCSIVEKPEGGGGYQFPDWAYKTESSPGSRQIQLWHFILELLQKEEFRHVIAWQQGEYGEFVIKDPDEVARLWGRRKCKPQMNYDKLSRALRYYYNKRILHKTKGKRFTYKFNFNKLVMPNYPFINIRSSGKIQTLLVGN
In short: as §1

ETV6 = ETV6 (Homo sapiens, UniProt P41212 1-452)
In short: as §1

ETV6, sequence (P41212 whole entry): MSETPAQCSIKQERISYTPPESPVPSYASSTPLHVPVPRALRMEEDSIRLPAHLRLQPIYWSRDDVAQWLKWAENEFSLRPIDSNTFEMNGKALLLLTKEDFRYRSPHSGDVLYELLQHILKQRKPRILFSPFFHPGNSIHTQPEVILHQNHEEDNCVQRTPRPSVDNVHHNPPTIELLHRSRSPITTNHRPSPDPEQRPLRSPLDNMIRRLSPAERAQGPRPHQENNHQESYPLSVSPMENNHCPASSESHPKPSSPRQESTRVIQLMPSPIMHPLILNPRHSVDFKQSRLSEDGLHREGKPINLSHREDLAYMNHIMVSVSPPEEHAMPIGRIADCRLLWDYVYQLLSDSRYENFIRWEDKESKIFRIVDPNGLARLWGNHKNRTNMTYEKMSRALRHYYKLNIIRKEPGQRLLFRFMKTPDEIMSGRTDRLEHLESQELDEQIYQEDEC

Row | Sequence | binding signal (ERF) | binding signal (ETV3L) | binding signal (ETS2) | binding signal (SPDEF) | binding signal (ETV7) | binding signal (ELF5) | binding signal (ETV3) | binding signal (ETV6)
1 | TAAGCC | 1.15 fold enrichment (6-mer frequency, TF over GST control) | 1.2 fold enrichment (6-mer frequency, TF over GST control) | 1.15 fold enrichment (6-mer frequency, TF over GST control) | 1.12 fold enrichment (6-mer frequency, TF over GST control) | 1.1 fold enrichment (6-mer frequency, TF over GST control) | 1.03 fold enrichment (6-mer frequency, TF over GST control) | 1.12 fold enrichment (6-mer frequency, TF over GST control) | 1.03 fold enrichment (6-mer frequency, TF over GST control)
2 | AGGAAG | 1.2 fold enrichment (6-mer frequency, TF over GST control) | 1.33 fold enrichment (6-mer frequency, TF over GST control) | 1.5 fold enrichment (6-mer frequency, TF over GST control) | 1.15 fold enrichment (6-mer frequency, TF over GST control) | 1.23 fold enrichment (6-mer frequency, TF over GST control) | 2.03 fold enrichment (6-mer frequency, TF over GST control) | 1.54 fold enrichment (6-mer frequency, TF over GST control) | 1.71 fold enrichment (6-mer frequency, TF over GST control)
3 | TATACC | 1.27 fold enrichment (6-mer frequency, TF over GST control) | 1.15 fold enrichment (6-mer frequency, TF over GST control) | 1.24 fold enrichment (6-mer frequency, TF over GST control) | 1.26 fold enrichment (6-mer frequency, TF over GST control) | 1.15 fold enrichment (6-mer frequency, TF over GST control) | 1.22 fold enrichment (6-mer frequency, TF over GST control) | 1.26 fold enrichment (6-mer frequency, TF over GST control) | 1.21 fold enrichment (6-mer frequency, TF over GST control)
4 | CTTGAA | 1.2 fold enrichment (6-mer frequency, TF over GST control) | 1.11 fold enrichment (6-mer frequency, TF over GST control) | 1.16 fold enrichment (6-mer frequency, TF over GST control) | 1.13 fold enrichment (6-mer frequency, TF over GST control) | 1.08 fold enrichment (6-mer frequency, TF over GST control) | 1.15 fold enrichment (6-mer frequency, TF over GST control) | 1.16 fold enrichment (6-mer frequency, TF over GST control) | 1.07 fold enrichment (6-mer frequency, TF over GST control)
5 | AATGGG | 1.16 fold enrichment (6-mer frequency, TF over GST control) | 1.15 fold enrichment (6-mer frequency, TF over GST control) | 1.19 fold enrichment (6-mer frequency, TF over GST control) | 1.12 fold enrichment (6-mer frequency, TF over GST control) | 1.2 fold enrichment (6-mer frequency, TF over GST control) | 1.2 fold enrichment (6-mer frequency, TF over GST control) | 1.19 fold enrichment (6-mer frequency, TF over GST control) | 1.2 fold enrichment (6-mer frequency, TF over GST control)
6 | TAGCAT | 1.09 fold enrichment (6-mer frequency, TF over GST control) | 1.14 fold enrichment (6-mer frequency, TF over GST control) | 1.11 fold enrichment (6-mer frequency, TF over GST control) | 1.21 fold enrichment (6-mer frequency, TF over GST control) | 1.11 fold enrichment (6-mer frequency, TF over GST control) | 1.01 fold enrichment (6-mer frequency, TF over GST control) | 1.16 fold enrichment (6-mer frequency, TF over GST control) | 1.15 fold enrichment (6-mer frequency, TF over GST control)
